Experimental data from PubChem BioAssay (NCATS).
Inconclusive results are not listed. A number with no mark means an inactive call. The source made the active and inactive calls. Calls follow the shape of the dose curve; as a rule, active = well fitted cell-killing curve with a large enough effect; inconclusive = small, poorly fitted or top-dose-only effect, or effect the other way; inactive = no such curve, though single readings can be large or run the other way.
Potency is read from the fitted curve at half-maximal effect.

Assay: Quantitative High-Throughput drug screen in 47 multiple myeloma cell lines against the NCATS MIPE library collection: KMS28PE_JCRB cell viability assay (AID 1918983); also: nearly all actives have a fitted effect of over 35% in size
Conditions: KMS28PE multiple myeloma viability, CellTiter-Glo ATP, 48 h; series mostly up to 45.8 µM; viability, % of DMSO control: at the top concentration
Method in brief: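 ATP-based luminescence (CellTiter-Glo, 5 min RT incubation) quantified surviving cells following two days' treatment with MIPE 4.0 agents at 37 °C, 5% CO2.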
In the case of `COc1ccc(C=Cc2cc(OC)c(OC)c(OC)c2)cc1NC(=O)[C@H](N)CO`, the Potency is reported as 0.0093 µM (active).
For `CCN(CC)Cc1ccc2cc(COC(=O)Nc3ccc(C(=O)NO)cc3)ccc2c1`, the Potency was 0.662 µM (active).
In the case of `CC(=O)OCC(=O)[C@@]1(O)CC[C@H]2[C@@H]3CCC4=CC(=O)CC[C@]4(C)[C@@H]3C(=O)C[C@@]21C`, the “viability, % of DMSO control” value is reported as 129%.
For `COc1ccc2c(c1OC)C(=O)OC2[C@H]1c2c(cc3c(c2OC)OCO3)CCN1C` (some centres undefined), the Potency was 0.0526 µM (active).
With `COc1cccc2c1C(=O)c1c(O)c3c(c(O)c1C2=O)C[C@@](O)(C(C)=O)C[C@H]3O[C@H]1C[C@H](N)[C@H](O)[C@H](C)O1` the Potency was 0.0833 µM (active).
With `CCOC(=O)N1CCN([N+]([O-])=NOc2ccc([N+](=O)[O-])cc2C#N)CC1` the Potency was 1.18 µM (active).
For `C[C@H]1O[C@H](O[C@H]2[C@H](O)[C@@H](O)[C@@H](O[C@H]3[C@H](O)[C@@H](O)C(O)O[C@H]3CO)O[C@H]2CO)[C@H](O)[C@@H](O)[C@H]1N[C@H]1C=C(CO)[C@@H](O)[C@H](O)[C@@H]1O` (some centres undefined), the “viability, % of DMSO control” value was 125%.
In the case of `CC[C@H]1OC(=O)[C@H](C)[C@@H](O[C@H]2C[C@@](C)(OC)[C@@H](O)[C@H](C)O2)[C@H](C)[C@@H](O[C@@H]2O[C@H](C)C[C@H](N(C)C)[C@@H]2O)[C@](C)(OC)C[C@@H](C)C(=O)[C@H](C)[C@@H](O)[C@]1(C)O`, the “viability, % of DMSO control” value is reported as 102%.
For `OC[C@H]1OC(O)C[C@@H](O)[C@H]1O` (some centres undefined), the “viability, % of DMSO control” value was 120%.
In the case of `CN[C@H]1[C@@H](O)[C@@H]2O[C@@H]3O[C@H](C)CC(=O)[C@]3(O)O[C@@H]2[C@@H](NC)[C@H]1O`, the Potency is reported as 10.5 µM (active).
In the case of `COc1ccc(S(=O)(=O)Nc2cccnc2Nc2ccc(O)cc2)cc1`, the Potency is reported as 0.105 µM (active).
For `CC(=O)N[C@H]1[C@@H]([C@H](O)[C@H](O)CO)OC(C(=O)O)=C[C@@H]1N=C(N)N`, the “viability, % of DMSO control” value was 126%.
For `COc1cc(C)c(C=CC(C)=CC=CC(C)=CC(=O)O)c(C)c1C`, the “viability, % of DMSO control” value was 114%.
With `CCCCCCCCc1ccc(CCC(N)(CO)CO)cc1` the Potency was 18.7 µM (active).
For `C[C@H](CCC(=O)O)[C@H]1CCC2C3C[C@H](O)[C@@H]4C[C@H](O)CC[C@]4(C)C3CC[C@@]21C` (some centres undefined), the “viability, % of DMSO control” value was 93.5%.
For `Oc1cc(-c2nc(-c3ccccc3)[nH]c2-c2ccncc2)ccc1Cl`, the Potency was 20.9 µM (active).
With `C[C@H](CCC(=O)O)[C@H]1CC[C@H]2[C@@H]3[C@H](O)C[C@@H]4C[C@H](O)CC[C@]4(C)[C@@H]3CC[C@]12C` the “viability, % of DMSO control” value was 114%.
For `NC[C@H]1O[C@H](O[C@H]2[C@@H](O)[C@@H](O[C@H]3O[C@H](CO)[C@@H](O)[C@H](N)[C@@H]3O)[C@H](N)C[C@@H]2N)[C@H](N)C[C@H]1O`, the “viability, % of DMSO control” value was 123%.
For `COc1cc2c(Nc3ccc(Cl)c(Cl)c3F)ncnc2cc1OCC1C[C@@H]2CN(C)C[C@H]2C1`, the Potency was 16.6 µM (active).
In the case of `COC(=O)[C@H](CCCN=C(N)N)NS(=O)(=O)c1ccc(C)cc1`, the “viability, % of DMSO control” value is reported as 172%.
With `C[N+](C)([O-])CCNc1ccc(NCC[N+](C)(C)[O-])c2c1C(=O)c1c(O)ccc(O)c1C2=O` the “viability, % of DMSO control” value was 181%.
With `CCOC(=O)[C@H](CCc1ccccc1)N[C@@H](C)C(=O)N1[C@@H](C(=O)O)C[C@H]2CCC[C@@H]21` the Potency was 23.5 µM (active).
With `Oc1ccc(-c2ccc(-c3cc(Nc4cccc(CNC5CC5)c4)n[nH]3)cc2)c(O)c1` the Potency was 5.26 µM (active).
For `C=CCNC1=C2C[C@@H](C)C[C@H](OC)[C@@H](O)[C@@H](C)C=C(C)[C@H](OC(N)=O)[C@@H](OC)C=CC=C(C)C(=O)NC(=CC1=O)C2=O`, the Potency was 0.418 µM (active).
For `CC(C)(O)Cn1c(NC(=O)c2ccc(-c3cn[nH]c3)s2)nc2cc(CN3CCOCC3)ccc21`, the Potency was 1.48 µM (active).
For `CCCc1nc(C(C)(C)O)c(C(=O)O)n1Cc1ccc(-c2ccccc2-c2nn[nH]n2)cc1`, the “viability, % of DMSO control” value was 144%.
With `COc1cc(OC)cc(-c2ccc3ncc4ccc(=O)n(-c5ccc(N6CCNCC6)c(C(F)(F)F)c5)c4c3c2)c1` the Potency was 5.26 µM (active).
For `CC1=C(C(=O)Nc2cc3cn[nH]c3cc2F)C(c2ccc(Cl)cc2F)N=C(c2ccnc(Cl)c2)N1` (centres undefined), the Potency was 20.9 µM (active).
For `CN(C)CCN1C(=O)c2cccc3cc(N)cc(c23)C1=O`, the Potency was 16.6 µM (active).
With `COc1cc(C)c(Sc2cnc(NC(=O)c3ccc(CNC(C)C(C)(C)C)cc3)s2)cc1C(=O)N1CCN(C(C)=O)CC1` (centres undefined) the Potency was 9.35 µM (active).
For `CCNC(=O)Nc1ccc(-c2nc3c(c(N4CCOC[C@H]4C)n2)CCN(C2COC2)C3)cc1`, the Potency was 0.833 µM (active).
For `CON=C(C(=O)N[C@@H]1C(=O)N2C(C(=O)O)=C(Cn3ccc(=N)n3CCO)CS[C@H]12)c1csc(N)n1`, the “viability, % of DMSO control” value was 121%.
For `COC[C@H](NC(=O)c1cnc(C)s1)C(=O)N[C@@H](COC)C(=O)N[C@@H](Cc1ccccc1)C(=O)[C@@]1(C)CO1`, the Potency was 0.0662 µM (active).
For `COc1cccc2c1C(=O)c1c(O)c3c(c(O)c1C2=O)C[C@@](O)(C(=O)CO)C[C@@H]3O[C@H]1C[C@H](N)[C@H](OC2CCCCO2)[C@H](C)O1` (some centres undefined), the Potency was 2.64 µM (active).
With `Nc1cccc2c1C(=O)N(C1CCC(=O)NC1=O)C2=O` (centres undefined) the Potency was 0.0833 µM (active).
For `O=c1ccn([C@@H]2O[C@H](CO)[C@H](O)[C@@H]2F)c(=O)[nH]1`, the “viability, % of DMSO control” value was 120%.
In the case of `Cn1cc(CNCC2CCN(c3ncc(C(=O)NO)cn3)CC2)c2ccccc21`, the Potency is reported as 0.0296 µM (active).
With `CC(=O)NCC(=O)N1[C@H]2CC[C@H]1c1cc(Nc3ncc(C(F)(F)F)c(NC4CCC4)n3)ccc12` the Potency was 4.18 µM (active).
With `CC(C)N(CC[C@H](c1ccccc1)c1cc(CO)ccc1O)C(C)C` the “viability, % of DMSO control” value was 103%.
